The record followed here is PubChem BioAssay AID434970 (Sanford-Burnham Center for Chemical Genomics, 2010).

Molecules are shown by their SMILES. Out of some 11,000 compounds screened, about 310 (2.8%) were called active. Rule as the data show it: active = activity change below about -85%; inactive = the rest. The full list was thinned out, with actives kept by preference.

The experiment has as its system intestinal alkaline phosphatase [Mus musculus]. Description: mouse intestinal phosphatase enzyme activation – biochemical, luminescence, single concentration, confirmation (AID 434970). Conditions: purified mouse IAP, CDP-Star luminescence, 30 min, at 10 µM; activation factor: measured here: IAP activation factor, stronger effect = higher value; activity change, negative = activation: stronger effect = lower value.
For `CC(=O)Nc1ccc(C(=O)OCC(=O)NC(=O)NC2CCCCC2)cc1`, the activation factor was determined as 0.997 and the activity change, negative = activation was 0.3% (inactive).
For `CC1(C)CC(=O)C2=C(C1)NC(=O)CC2C(=O)NCc1ccc(F)cc1` (centres undefined), in that order: 1.3 and -29.9% (inactive).
As to `CCc1ccc(C(C)NC(=S)NCc2ccc(F)cc2)cc1` (centres undefined), the activation factor is 1.11 and the activity change, negative = activation was -10.5% (inactive).
For the molecule `CC[C@H](C)[C@@H](C(=O)NCCCCCCCCCCC(=O)N1CCN(C(=O)OC(C)(C)C)CC1)n1cc(CCCCN=C(NC(=O)OC(C)(C)C)NC(=O)OC(C)(C)C)nn1`, the activation factor came to 2.29 and the activity change, negative = activation is -128% (active).
With `Cc1ccc(CNC(=O)c2ccc(NC(=O)CCS(=O)(=O)c3cccs3)cc2)cc1`, the activation factor amounted to 0.978 and the activity change, negative = activation is 2.15% (inactive).
For `CCOc1ccc(NC(=O)CC(c2ccccc2)c2ccc(F)cc2)cc1` (centres undefined), in that order: 1.44 and -43.6% (inactive).
As to `COc1cc(O)c2c(c1)OC(C)(C)CC2=O`, the activation factor was 1.08 and the activity change, negative = activation is -7.6% (inactive).
For `Cc1ccc(OCCCC(=O)Nc2nncs2)cc1`, in that order: 1 and -0.3% (inactive).
The corresponding values for `CC(C)c1ccc(NC(=S)NC2CCCCCC2)cc1` are 1.39 and -38.9% (inactive).
The corresponding values for `CC1=NN(/C(=N\c2nnc(C)s2)Nc2ccc(C(C)(C)C)cc2)[C@H](c2ccc(C)cc2)S1` are 0.976 and 2.45% (inactive).
Turning to `COC(=O)[C@@]1(C)[C@H]2C(=O)N(C)C(=O)[C@H]2[C@H]2CN=C(SCc3ccc(Cl)cc3)N21`, the activation factor came to 1.1 and the activity change, negative = activation was -9.6% (inactive).
`O=C(C1CCCN1C(=O)c1cccs1)N1CCN(Cc2ccc3c(c2)OCO3)CC1` (centres undefined): the activation factor is 0.924 and the activity change, negative = activation was 7.55% (inactive).
For `Cc1cccc(C2=NN(c3ccccc3)[C@H](CO)[C@H]2c2ccccc2)c1`, in that order: 2.07 and -107% (active).
For `Cc1ccc(C(=O)Nc2nncs2)cc1S(=O)(=O)N1CCOCC1`, in that order: 0.927 and 7.35% (inactive).
For `Cc1ccc(Cn2nc(C)c(NC(=O)C3CC3)c2C)cc1`, in that order: 1.06 and -6.3% (inactive).
Consider `Cc1cc(-c2csc(NC(=O)c3ccc(=O)[nH]c3)n2)c(C)n1Cc1ccco1`, for which the activation factor amounted to 0.347 and the activity change, negative = activation was 65.4% (inactive).
For `COc1cccc(-n2c(SCC(=O)Nc3nccs3)nnc2-c2ccoc2C)c1`, in that order: 0.982 and 1.8% (inactive).
With `COc1ccc2c(C)c(C(=O)O)oc2c1`, the activation factor was 0.933 and the activity change, negative = activation was 6.65% (inactive).
For `Cc1cccc(NC(=S)NC2CC3CCCC(C2)N3Cc2cccs2)c1C` (centres undefined), in that order: 1.15 and -14.8% (inactive).
The corresponding values for `O=C(Nc1cnn(Cc2ccc(Cl)c(Cl)c2)c1)C12CC3CC(CC(C3)C1)C2` are 1.17 and -16.9% (inactive).
For `COc1cccc(NC(=O)N2CCCC2C(=O)NC(C)C)c1` (centres undefined), in that order: 0.971 and 2.9% (inactive).
In the case of `CC(C)CCNC(=O)COc1ccc2c(c1)C(=O)CC(C)(C)O2`, the activation factor was determined as 1 and the activity change, negative = activation was -0.15% (inactive).
For `COC(=O)C(NC(=O)CCc1c(C)nc2ncnn2c1C)C(C)C` (centres undefined), in that order: 0.949 and 5.15% (inactive).
For `Cc1ccc(C)c(CN2CCC(CNC(=O)Nc3cccc(Cl)c3C)CC2)c1`, in that order: 2.47 and -147% (active).
In the case of `Cc1ccc(C)c(CN2CCC(CNC(=O)Nc3ccc(C)c(C)c3)CC2)c1`, the activation factor turned out to be 2.21 and the activity change, negative = activation was -121% (active).
The corresponding values for `CCCc1cc(=O)[nH]c(SCC(=O)N(C)CC(=O)Nc2ccccc2CC)n1` are 0.825 and 17.6% (inactive).
The corresponding values for `O=C(Nc1ccccc1)Nc1cccc2ccccc12` are 1.79 and -78.8% (inactive).
`S=C(Nc1ccc(Cl)c(Cl)c1)NC1CCCCC1`: the activation factor was determined as 1.9 and the activity change, negative = activation was -90.1% (inactive).
As to `CCOc1ccc(-c2nnc(-c3cccnc3)o2)cc1OCC`, the activation factor came to 0.916 and the activity change, negative = activation was 8.35% (inactive).
For `N#Cc1ccc(NC(=O)Nc2ccc(Cl)cc2)cc1`, in that order: 1.73 and -72.5% (inactive).
For `O=C(Nc1ccc(Cl)cc1Cl)NC1CCN(S(=O)(=O)c2ccc(F)cc2)CC1`, in that order: 2.16 and -116% (active).
For `CSc1nc2n(n1)C(c1cccc(F)c1)C(C(=O)Nc1ccc(C)cc1C)=C(C)N2` (centres undefined), in that order: 0.93 and 6.95% (inactive).
On to `O=C(Nc1ccc(Cl)cc1)C1CC(=O)n2c(nc3ccccc32)N1` (centres undefined), for which the activation factor turned out to be 2.06 and the activity change, negative = activation is -106% (active).
For `COc1cccc(N/C(C)=C/C(=O)c2ccc(Br)cc2)c1`, in that order: 1 and -0.05% (inactive).
As to `CC(=O)c1cccc(NC(=O)Nc2cccnc2)c1`, the activation factor stood at 1 and the activity change, negative = activation is -0.35% (inactive).
On to `Cc1ccc(NC(=S)NC(NC(=O)c2ccccc2C)C(Cl)(Cl)Cl)c(C)c1` (centres undefined), for which the activation factor was determined as 3.11 and the activity change, negative = activation is -211% (active).
The corresponding values for `C[C@H](CO)N1C[C@H](C)[C@@H](CN(C)S(=O)(=O)c2ccc(F)cc2)Oc2ccc(NC(=O)Nc3ccccc3)cc2C1=O` are 1.91 and -91.2% (inactive).
The corresponding values for `O=C(CCCNS(=O)(=O)c1cccs1)N1CCN(c2ccc(F)cc2)CC1` are 0.934 and 6.55% (inactive).
For `COC(=O)[C@@]1(C)[C@H]2C(=O)N(Cc3ccccc3)C(=O)[C@H]2[C@H]2CN=C(SC)N21`, in that order: 1.09 and -9.05% (inactive).
As for `COc1cccc(C(CC(=O)Nc2cccc3ccccc23)NC(=O)c2ccccc2)c1` (centres undefined), the activation factor was 2.19 and the activity change, negative = activation was -119% (active).
For the molecule `COc1ccc(-c2nnn(CC(=O)NC3CCCc4ccccc43)n2)cc1OC` (centres undefined), the activation factor is 1.06 and the activity change, negative = activation is -5.8% (inactive).
Regarding `Cc1cc(NC(=O)Nc2ccc(Cl)c(Cl)c2)n(-c2ccccc2)n1`, the activation factor came out at 2.79 and the activity change, negative = activation is -179% (active).
Regarding `CCCCC(=O)Nc1ccc(F)c(Cl)c1`, the activation factor amounted to 1.05 and the activity change, negative = activation was -5.3% (inactive).
The corresponding values for `O=C(Nc1ccccc1Cl)C1CCN(Cc2cnn(-c3ccccc3)c2-n2cccc2)CC1` are 1.02 and -1.6% (inactive).
As to `COc1ccc(NC(=O)Nc2ccc3c(c2)C(=O)N([C@H](C)CO)C[C@H](C)[C@@H](CN(C)S(=O)(=O)c2cccs2)O3)cc1`, the activation factor was 2.1 and the activity change, negative = activation is -110% (active).
For `OC[C@@H]1[C@@H](c2ccc(Cl)cc2)C(c2ccccc2)=NN1c1ccccc1`, in that order: 1.77 and -76.8% (inactive).
The corresponding values for `Cc1ccc(S(=O)(=O)Nc2ccc(O)c(Sc3ncn[nH]3)c2)cc1` are 0.349 and 65.1% (inactive).
Turning to `O=C(Nc1cccc(-c2cccc(Cl)c2)c1)C1CCN(Cc2ccon2)CC1`, the activation factor was 1.73 and the activity change, negative = activation was -73.1% (active).
The corresponding values for `COc1cccc(C(=O)OCC(=O)Nc2ccccc2N2CCOCC2)c1` are 0.909 and 9.1% (inactive).
For `O=C(Cn1cc(C(=O)C2CC2)c2ccccc21)NCC1CCCO1` (centres undefined), in that order: 0.944 and 5.6% (inactive).
The corresponding values for `CC[C@]12c3[nH]c4cc(-c5ccco5)ccc4c3CCN1C(=O)[C@@H](CC(=O)NCc1ccco1)C[C@@H]2C(=O)N1CCN(C(=O)C2CC2)CC1` are 1.23 and -22.7% (inactive).
`CCC(C)OC(=O)C1=C(C)NC2=C(C(=O)C(C(=O)OC)C(C)C2)C1c1ccc(N(C)C)cc1` (centres undefined): the activation factor was 1.06 and the activity change, negative = activation was -6.35% (inactive).
For `CCOC(=O)c1c(C)[nH]c(C(=O)CSc2nnc(CC(C)c3ccccc3)o2)c1C` (centres undefined), in that order: 0.943 and 5.7% (inactive).
The corresponding values for `CCCN1C2CCCC1CC(NC(=O)Nc1cccc(C(C)=O)c1)C2` (centres undefined) are 1.05 and -5.35% (inactive).
The corresponding values for `Cc1cccc(-c2noc(CCC(=O)N3CCN(c4cc(C)ccc4C)CC3)n2)c1` are 0.938 and 6.25% (inactive).
Turning to `CN(CC(=O)NC(c1ccccc1)c1ccccc1)Cc1nc2ccccc2c(=O)[nH]1`, the activation factor was determined as 2.71 and the activity change, negative = activation was -171% (active).
As for `COc1ccc(S(=O)(=O)N(C)C[C@H]2Oc3ccc(NC(=O)Nc4ccc5c(c4)OCO5)cc3C(=O)N([C@H](C)CO)C[C@@H]2C)cc1`, the activation factor was 1.86 and the activity change, negative = activation was -86.1% (inactive).
